Assay outcomes from PubChem.
Rows were chosen to be rich in hits. Some 0.99% of all compounds tested hit in one or more screens of this group.
WRN inhibitor – inhibitors of human WRN helicase. Q14191. WRN helicase unwinding, fluorescent forked duplex, kinetic. Potency, µM (titrated, usually from 114 µM), hits mostly inhibitors. 360,000 tested, 0.46% active. AID 651768; further: nearly all actives have a fitted effect of over 55% in size
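Enzyme (20 nM final) and test compound sit together 15 min at room temperature before substrate addition. Substrate is a single-forked duplex oligonucleotide (100 nM) labelled with fluorophore and quencher, with 2 mM ATP; helicase unwinding raises red fluorescence, read kinetically.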
FEN1 inhibitor – human FEN1 inhibition; Recombinant FEN1 flap cleavage, fluorescence, 15 min; Potency, µM (doses to about 114 µM), usual class: inhibitors; 390,000 tested, 0.35% active; further: nearly all actives have a fitted effect of over 65% in size
Target sequence (P39748 whole entry, looked up): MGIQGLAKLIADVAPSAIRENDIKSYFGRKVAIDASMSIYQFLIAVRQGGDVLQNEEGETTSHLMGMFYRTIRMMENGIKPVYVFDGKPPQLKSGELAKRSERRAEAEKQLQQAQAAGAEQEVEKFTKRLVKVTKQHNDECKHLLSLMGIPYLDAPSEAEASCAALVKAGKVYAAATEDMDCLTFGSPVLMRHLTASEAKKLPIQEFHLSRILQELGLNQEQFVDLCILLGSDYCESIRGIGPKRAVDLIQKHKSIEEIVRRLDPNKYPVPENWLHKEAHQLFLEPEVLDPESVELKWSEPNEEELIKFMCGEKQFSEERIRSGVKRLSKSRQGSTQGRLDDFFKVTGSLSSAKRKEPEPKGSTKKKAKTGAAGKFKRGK
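Potency values derive from four-parameter Hill fits of normalized qHTS data. The reaction used 10 nM FEN1 preincubated 15 min at room temperature with compound, then 50 nM DNA substrate, read at 0 and 15 min.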
RECQ1 inh – blocks DNA unwinding by human RECQ1; P46063; RECQ1 DNA unwinding, red fluorescence kinetic read; Potency, µM (titrated, usually from 57.3 µM), usual class: inhibitors; 240,000 tested, 0.54% active; AID 2549; further: nearly all actives have a fitted effect of over 30% in size
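RECQ1T1 50 nM; forked duplex (20 bp + 30-nt ss tails) 200 nM, ATP 2 mM final; pH 8.0, 2 mM MgCl2, 2.5 ug/ml poly(dI-dC); 15 min compound preincubation; discontinuous kinetic read over 2 h at RT.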
BLM inh – blocks DNA unwinding by human BLM helicase; P54132; recombinant BLM DNA unwinding, fluorescence dequenching; Potency, µM (series often up to 56.1 µM), usual class: inhibitors; 350,000 tested, 0.2% active; AID 2528; further: nearly all actives have a fitted effect of over 35% in size
L3MBTL1 inh-1 – L3MBTL1 (human) inhibition | Q9Y468 | AlphaScreen L3MBTL1–H3K9me1 peptide binding | Potency, µM (series often up to 57.1 µM), most hits filed as inhibitors | 230,000 tested, 0.66% active | AID 485360; further: nearly all actives have a fitted effect of over 60% in size
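Read-out is AlphaScreen signal from streptavidin donor and nickel chelate acceptor beads (10 ug/mL final each) bridging L3MBTL1 (50 nM) and biotinylated K9-monomethylated H3(1-15) peptide (75 nM), after 30 min compound exposure at room temperature.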
L3MBTL1 inh-2 – blocks human L3MBTL1 methyl-lysine binding; shares compounds with L3MBTL1 inh-1; L3MBTL1 methyl-lysine binding inhibition, biochemical qHTS; Potency, µM, most hits filed as inhibitors; 500 tested, 91% active; further: nearly all actives have a fitted effect of over 70% in size
L3MBTL1 ctr – AlphaScreen signal inhibition, L3MBTL1 hit counter-screen | shares compounds with L3MBTL1 inh-1 | AlphaScreen counterscreen, signal inhibition | Potency, µM (doses to about 57.1 µM), most hits filed as inhibitors | 500 tested, under 10 active
A number is an active result; n = inactive; u = inconclusive; x = not tested or not shown; [ ] = dose if it differs, or a comment. The call rests on the fitted dose curve; in most records, active means well fitted curve in the direction sought with a large enough effect; inconclusive means small, poorly fitted or top-dose-only effect, or another doubt; inactive means no such curve, though single readings can be large; an effect the other way counts as inactive or inconclusive.

SMILES	WRN inhibitor	FEN1 inhibitor	RECQ1 inh	BLM inh	L3MBTL1 inh-1	L3MBTL1 inh-2	L3MBTL1 ctr
CCOC(=O)C(NC(=O)CCC(=O)Nc1ccc(S(N)(=O)=O)cc1)C(O)c1ccccc1 (centres undefined)	n	n	n	n	n	x	x
O=C(Nc1nc(-c2ccco2)c(-c2ccco2)s1)c1ccc(F)cc1F	u	u	x	x	8.9µM	5.3	n
Oc1c(Br)cc(Br)cc1CNc1cccc2cccnc12	n[11.6 µM]	u	x	u	35.5µM	u	n
CCOc1ccc(C(=O)/C=C/Nc2ccc(S(=O)(=O)Nc3onc(C)c3C)cc2)cc1	n	n	n	n	n	x	x
CC1CCCCN1C(=O)c1ccc2c(c1)N(Cc1cccc(Cl)c1)C(=O)c1ccccc1S2=O (centres undefined)	x	n	x	n	x	x	x
O=C(O)CN1C(=O)/C(=C/c2ccc(SCc3ccccc3)o2)SC1=S	u	n	25.1µM	n	2.24µM	4.74	u
Oc1[nH]c2ccccc2c1N=NC(=S)N1CCOCC1	n	n	n	n	28.2µM	21.2	u
O=C(CSc1nc(=O)n2cc(Cl)ccc2n1)Nc1cccc2ccccc12	n	n	x	x	25.1µM	u	n
O=c1c2ccccc2nc2n1CCC2	22.4µM	u	n	n	28.2µM	23.8	u
CC(=O)c1ccc(S(=O)(=O)Nc2c(C)nn(C)c2C)cc1	n[11.6 µM]	n	x	x	28.2µM	u	n
CC(C)c1ccc(N(C(=O)CNC(=O)c2ccco2)C(C(=O)NC2CCCC2)c2ccncc2)cc1 (centres undefined)	n	n	x	n	x	x	x
Cc1cccc(NCc2ccc(O)c3ncccc23)c1C	u	u	n	n	25µM	9.5	n
COc1ccc(C2=Nn3c(nnc3-c3ccccn3)SC2)cc1OC	n	n	n	n	25.1µM	u	n
CC(C)(CS(=O)(=O)[O-])NC(=O)CC[N+](C)(C)CCO	7.94µM	39.8µM	1.41µM	14.1µM	3.55µM	1.19	n
CC1CCCN(CCSc2ccc(Cl)cc2)C1 (centres undefined)	n	n	n	n	n	x	x
O=C(COC(=O)C1CCN(S(=O)(=O)c2cccs2)CC1)c1cc2ccccc2o1	n	n	n	n	31.6µM	u	n
OC(c1ccccn1)(c1ccccn1)c1ccccn1	n	n	n	n	15.8µM	21.2	n
Cn1c(N)c(C(=O)COC(=O)c2cc(-c3ccco3)nc3ccccc23)c(=O)n(Cc2ccccc2)c1=O	x	x	u	n	31.6µM	3.77	n
Cc1ccc(S(=O)(=O)Nc2c(C)nn(C)c2C)cc1C	n	n	x	x	n	x	x
CC(=O)Nc1ccc(C(=O)/C=C/c2ccco2)cc1	u	u	n	n	31.6µM	9.47	n
O=C(CN1CCN(c2ccc(F)cc2)CC1)Nc1ccc2c(c1)OCCO2	n	n	x	n	x	x	x
Cc1ccnc2c(O)cccc12	x	n	x	x	x	x	x
O=C(NN=Cc1ccc(O)c(O)c1)c1ccccc1	n	x	x	x	x	x	x
Cc1nnc(SCC(=O)Nc2ccccc2)n(N)c1=O	n	n	n	n	n	x	x
CCCC[C@H](CC)CN1CN(C[C@@H](CC)CCCC)CC(C)(N)C1	x	x	n	n	x	x	x
SMILES	WRN inhibitor	FEN1 inhibitor	RECQ1 inh	BLM inh	L3MBTL1 inh-1	L3MBTL1 inh-2	L3MBTL1 ctr
CCOC(=O)C1CCN(C2=NC(=O)/C(=C/c3ccc(O)cc3)S2)CC1	n	n	x	n	x	x	x
CC(=O)c1ccccc1NS(=O)(=O)c1cccc2nsnc12	n[11.6 µM]	n	x	n	31.6µM	26.7	n
NS(=O)(=O)c1ccc(Cl)c(S(N)(=O)=O)c1	n	n	x	n	x	x	x
O=c1cc(OCc2ccccc2)cc[nH]1	n	n	x	x	28µM	6	n
CC1CC2(C)CC(C)C1(COC(=O)Nc1ccccc1)CO2 (centres undefined)	n	n	n	n	n	x	x
c1coc(-c2nc3ccccc3nc2-c2ccco2)c1	u	n	u	15.8µM	31.6µM	u	n
COc1ccccc1Sc1nc(-c2ccccn2)ncc1OC	n	n	n	n	3.98µM	18.9	n
O=C(Oc1ccccc1F)c1ccc2c(=O)n3c(nc2c1)CCC3	n	n	x	x	35.5µM	u	n
c1cncc(CNc2cc(-c3ccoc3)ncn2)c1	x	x	n	n	x	x	x
O=c1oc2cc(O)ccc2c2ccccc12	n	n	n	n	x	x	x
O=C(Nn1cc(C(=O)Nc2ccccc2F)c2ccccc2c1=O)c1cnccn1	n	n	n	n	39.8µM	u	n
CCOc1ccc(OCc2ccc(C(=O)O)o2)cc1	n[11.6 µM]	n	n	n	32µM	11	n
COc1ccc2nc3sc(C(=O)Nc4ccccc4F)cc3cc2c1	x	n	x	n	x	x	x
CC(Cc1c[nH]c2ccccc12)C(=O)O (centres undefined)	n[11.6 µM]	n	35µM	n	2µM	3	n
Cc1nnc(N2C(=O)c3oc4ccccc4c(=O)c3C2c2ccco2)s1 (centres undefined)	u	n	n	n	22µM	u	n
COc1ccc(CCNCC(=O)Nc2ccc(OC(F)(F)F)cc2)cc1OC	n	n	x	n	n	x	x
N#C/C(=C\c1ccc(O)c(O)c1)C(=O)c1ccc(O)c(O)c1	0.17µM	1.4µM	1.6µM	x	0.5µM	0.075	u
COc1ccc(CCN(C)C(=O)c2ccc(OCC(=O)N3CCOCC3)c(OC)c2)cc1OC	n	n	x	n	x	x	x
O=c1c2c(nc3n1CCCCC3)sc1c(O)c(Br)ccc12	n	n	n	n	x	x	x
Cc1ccc(S(=O)(=O)N2CCN(C(=O)/C=C/c3ccco3)CC2)cc1	n	n	n	n	28µM	27	n
O=C(O)CSC1c2ccccc2C(=O)N1c1ccccc1 (centres undefined)	n	n	n	n	n	x	x
O=S(=O)(c1cccc(S(=O)(=O)N2CCC(N3CCCCC3)CC2)c1)N1CCOCC1	x	x	n	n	n	x	x
O=C(O)c1cc(-c2ccc(/C=C3\NC(=O)N(c4ccccc4)C3=O)o2)ccc1Cl	u	u	25.1µM	n	20µM	2.99	n
C=CCn1c(N)c(C(=O)NCc2ccco2)sc1=S	n	n	n	n	n	x	x
CC1(c2ccccc2)NC(=O)N(CC(=O)NNC(=O)c2cccc(Cl)c2)C1=O (centres undefined)	n	n	x	x	n	x	x
Oc1ccccc1N=Cc1c(O)ccc2ccccc12	n	n	n	n	28µM	6	n
O=C(Nc1nc(-c2ccco2)c(-c2ccco2)s1)c1c(F)cccc1Cl	n	n	x	x	u	x	x
CC1=NOC(=O)/C1=C\c1ccc(-c2ccc(Br)cc2C(=O)O)o1	50.1µM	n	n	n	22.4µM	26.7	n
COc1ccccc1N=c1scc(-c2ccc(S(=O)(=O)N3CCCC3)cc2)n1C	x	n	x	n	x	x	x
